CHX counter: Cycloheximide Counterscreen for Small Molecule Inhibitors of Shiga Toxin; cell reporter, cycloheximide protein synthesis inhibition counterscreen; max response, %; hit rate 12% among 300,000; in the data active = max response mostly above about 13%, no sharp cut-off; inactive = mostly below about 14%; note: read at 38.3 µM for the half of the compounds with a filed dose
Pf growth 48h: Primary qHTS for delayed death inhibitors of the malarial parasite plastid, 48 hour incubation. hit rate 5.9% among 310,000. P. falciparum luciferase growth in erythrocytes, 48 h. Potency, µM (titrated, usually from 28.7 µM), most hits filed as inhibitors
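Compounds are pin-transferred into medium, infected erythrocytes (2% hematocrit, 0.1% parasitemia final) are added, and plates sit one parasite generation at 37 C in 5% CO2. Detection reagent is then added and luminescence measured.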
Shiga inhibitor: A qHTS for Small Molecule Inhibitors of Shiga Toxin; Vero cells, Shiga toxin protein synthesis inhibition reporter; inhibition, % at 38.7 µM; hit rate 9.2% among 290,000; in the data active = inhibition mostly above about 28%, no sharp cut-off; inactive = mostly below about 43%
Pf growth 96h: Primary qHTS for delayed death inhibitors of the malarial parasite plastid, 96 hour incubation | P. falciparum luciferase reporter growth, 96 h | AID 504834, 2011 | hit rate 6.9% among 320,000 | Potency, µM (highest dose often 28.7 µM), hits mostly inhibitors
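Plates of compound plus infected erythrocytes (2% hematocrit, 0.05% parasitemia final) incubate 96 hours, 37 C, 5% CO2. Detection reagent added; reduced luminescence from the parasites' luciferase reporter flags inhibition.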
HCMV antiviral: qHTS Assay for inhibitors of the human cytomegalovirus (HCMV); HFF cells, HCMV-luciferase reporter, 72 h; stronger effect = lower value; activity change, negative = inhibition, % at 57.5 µM; hit rate 4.5% among 410,000; in the data active = activity change below about -60%; inconclusive = no clear call, values can overlap the other calls; inactive = above about -39%
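Inhibition of viral replication was scored as loss of reporter luminescence in HFFs infected with HCMV-luciferase (MOI 1 PFU/cell) for 72 h; compounds tested at 2 doses, normalized to buffer and Salinomycin controls.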
Of the large screens only hits and unclear results are named; the others gave an inactive call. Only some compounds are listed: those with a hit (about 20% of all), similar ones and a draw of the others. Unless noted, calls come from the whole dose curve; as a rule, active = well fitted inhibition curve with a large enough effect; inconclusive = small, poorly fitted or top-dose-only effect, or another doubt; inactive = no such curve, though single readings can be large or run the other way.

CCN1CCN(Cc2ccc(NC(=O)c3cc(NC(=O)c4cncc(-c5cccs5)c4)cc(OC)c3)cc2C(F)(F)F)CC1	Pf growth 48h inconclusive, Pf growth 96h inconclusive, HCMV antiviral -101.7
CNC(=S)NCc1ccc2[nH]c3c(c2c1)CCCC3	HCMV antiviral -67
CCOC(=O)C1CCCN(c2c(N3CCN(C)CC3)c(=O)c2=O)C1 (configuration not stated)	Pf growth 96h inconclusive (no result: Pf growth 48h)
CC(C)C(OC(=O)c1cccs1)C(=O)NCc1ccco1 (configuration not stated)	none
CCN1CCN(c2cc(C)c3cc(NC(=S)N4CCCCC4)ccc3n2)CC1	CHX counter 21.1, Pf growth 48h inconclusive, Pf growth 96h inconclusive, HCMV antiviral inconclusive
CCOc1ccc(NC(=O)[C@@H]2CCCN2C(=O)c2cccs2)cc1S(=O)(=O)N1CCOCC1	Pf growth 48h inconclusive, Pf growth 96h inconclusive (no result: CHX counter, Shiga inhibitor)
CC1CCN(S(=O)(=O)c2cccc(C(=O)NCc3ccco3)c2)CC1	none
CC1CCN(C(=O)COC(=O)c2ccccc2C(=O)c2ccccc2)CC1	none (no result: CHX counter, Pf growth 48h, Shiga inhibitor, Pf growth 96h)
Cn1ccnc1CC(O)(c1ccccc1)c1ccccc1	Pf growth 96h inconclusive
COc1cccc(OC)c1-c1cc(C(=O)NC2(C(=O)O)C3CC4CC(C3)CC2C4)nn1-c1ccc(C(=O)N(C)CCCN(C)C)cc1C(C)C (configuration not stated)	none (no result: Pf growth 48h, Pf growth 96h, HCMV antiviral)
COc1ccccc1-c1nc(C#N)c(N2CCN(C(=O)c3ccco3)CC2)o1	none
CCOc1ccc(N2C(=O)/C(=C/c3ccco3)N(C)C2=S)cc1	Pf growth 96h 2.08µM
O=C(Nc1ccc(F)cc1)Nc1cccc(Br)c1	HCMV antiviral -87.6 (no result: CHX counter, Pf growth 48h, Shiga inhibitor, Pf growth 96h)
CC1(c2ccccc2)CC(c2ccccc2)=Nc2ccccc2N1 (configuration not stated)	CHX counter 57, Pf growth 48h inconclusive, Shiga inhibitor 91 (no result: HCMV antiviral)
O=C(NNC(=S)NC(=O)c1ccc(Br)cc1)c1ccc([N+](=O)[O-])cc1	none (no result: Shiga inhibitor)
COc1cc(C(=O)CSc2nccn2C)cc(OC)c1OC	none
COc1cccc(C(=O)N2CCC(c3nc4ccccc4s3)CC2)c1	none (no result: CHX counter, Pf growth 48h, Shiga inhibitor, Pf growth 96h)
CC1(C)OC1COc1c2ccoc2cc2oc(=O)ccc12 (configuration not stated)	Pf growth 96h 0.37µM, HCMV antiviral inconclusive
COc1ccc2c(c1OC)C(=O)N1c3ccccc3C(=O)N(c3ccc(F)cc3)C21 (configuration not stated)	Pf growth 48h inconclusive, Pf growth 96h inconclusive
CCOc1ccccc1NC(=O)Cn1c(=O)n(-c2ccc(C)cc2)c(=O)c2c1cnn2C	none (no result: CHX counter, Pf growth 48h, Shiga inhibitor, Pf growth 96h)
CCOC(=O)Cc1csc(NC(=O)CN2CCOCC2)n1	Pf growth 48h inconclusive, Pf growth 96h 9.3µM
O=C(N/N=C/c1ccncc1)c1ccc(COc2cccc3cccnc23)cc1	Pf growth 48h 8.28µM, Pf growth 96h inconclusive
Cc1cccn2c(CN[C@H]3CCCCNC3=O)c(C(=O)N3CCOCC3)nc12	Pf growth 96h 9.3µM
CCNC(=O)Nc1ccc(-n2nc(C)c(C(=O)OCC)c2C)nc1	Pf growth 48h inconclusive, Pf growth 96h inconclusive
CC(C)(C)NC(=O)C(c1ccc(O)cc1)N(C(=O)Cn1nnc(-c2ccc(F)cc2)n1)c1ccccc1F (configuration not stated)	Pf growth 48h 12µM, Pf growth 96h inconclusive
COc1ccc(C(=O)CC(=O)C(=O)Nc2cc(OC)ccc2OC)cc1	Pf growth 96h inconclusive (no result: Pf growth 48h)
N#C/C(=N\Nc1ccc([N+](=O)[O-])cc1)C(=N)N1CCOCC1	CHX counter 46, Shiga inhibitor 69
COc1ccc(NC(=O)c2sc3nc4c(cc3c2N)CN(Cc2ccccc2)CC4)c(OC)c1	HCMV antiviral -95 (no result: Pf growth 48h, Pf growth 96h)
CC(C)n1c(=S)[nH]c2scc(-c3cccs3)c2c1=O	none
Cc1nc(NC(=O)CN2CCOCC2)sc1-c1ccccc1	CHX counter 26.4
CCOC(=O)Cc1c(C)nc2cc(C)nn2c1C	Pf growth 96h 13.1µM
Cc1ccc(CN2CCC(C(=O)Nc3cccc(-c4cccc(F)c4)c3)CC2)o1	Pf growth 96h 4.7µM
O=C(CNC(=O)c1cccs1)OCC(=O)c1ccc(Br)cc1	none
O=C(CCCn1c(=S)[nH]c2ccsc2c1=O)Nc1ccc2c(c1)OCCO2	CHX counter 39, Shiga inhibitor 98, HCMV antiviral -75
COc1ccc(CNC(=O)c2ccc3c(c2)N(Cc2ccccc2)C(=O)c2ccccc2S3(=O)=O)cc1	none (no result: CHX counter, Pf growth 48h, Shiga inhibitor, Pf growth 96h)

Source: PubChem
